GLP1R inv ag = acts as inverse agonist at human GLP-1 receptor; AID 624417; P43220; 410,000 tested, 1.6% active; Potency, µM (top dose mostly 38.3 µM), for inactives: at the top dose activity change, negative = inhibition, hits mostly inhibitors; HEK293 GLP-1R CRE-luciferase, luminescence, 24 h; GLP-1R form is constitutively active; note: % is set by controls: 0 for no effect and ±100 for the full control effect; nearly all actives have a fitted effect of over 55% in size
Target sequence (P43220 whole entry, looked up): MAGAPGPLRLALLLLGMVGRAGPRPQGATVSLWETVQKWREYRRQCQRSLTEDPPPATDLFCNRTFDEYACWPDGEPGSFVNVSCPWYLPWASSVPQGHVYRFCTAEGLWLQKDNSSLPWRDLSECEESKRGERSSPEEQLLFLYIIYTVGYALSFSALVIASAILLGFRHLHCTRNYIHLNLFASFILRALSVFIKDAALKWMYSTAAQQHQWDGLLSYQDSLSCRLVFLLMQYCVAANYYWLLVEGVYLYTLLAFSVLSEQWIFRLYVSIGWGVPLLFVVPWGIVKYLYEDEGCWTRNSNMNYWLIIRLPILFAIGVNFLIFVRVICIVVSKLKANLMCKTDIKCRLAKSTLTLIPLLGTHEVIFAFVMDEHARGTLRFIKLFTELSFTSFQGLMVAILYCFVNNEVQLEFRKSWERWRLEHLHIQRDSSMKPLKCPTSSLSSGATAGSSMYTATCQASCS
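Cells are plated, allowed 12 hours at 37 deg C, then treated with compounds for 24 hr before luciferase detection reagent is added and luminescence is read after 12 min at room temperature. The HEK293 line carries constitutively active GLP-1R with a cAMP-responsive reporter.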
GLP-1R agonist = agonists of human GLP-1 receptor; P43220; HEK293 GLP-1R CRE-luciferase, luminescence, 4-6 h; cells express a hypersensitive GLP-1R form; Potency, µM (titrated, usually from 45.6 µM), for inactives: at the top dose activation, most hits filed as activators; 380,000 tested, 0.007% active; AID 624172; note: % of control where 0% means no effect
ATXN2 expr inh = inhibitors of ATXN2 expression | HEK-293 ATXN2-luciferase reporter, luminescence, 24 h | Potency, µM (titrated, usually from 57 µM), for inactives: at the top dose activity change, negative = inhibition, hits mostly inhibitors | 360,000 tested, 0.72% active | AID 1745845; note: % is set by controls: 0 for no effect and ±100 for the full control effect; nearly all actives have a fitted effect of over 55% in size
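ATXN2-luciferase reporter cells (luciferase flanked by upstream and downstream ATXN2 gene portions) were treated 24 h at 37 °C with compounds at up to 57 uM. SteadyGlo luminescence gave expression; GF-AFC fluorescence gave viability.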
ATXN viability = cell viability loss in ATXN counter-screen; S2 cells (HEK-293 line with an ATXN2-luciferase reporter) viability, CellTiter-Fluor protease fluorescence, 24 h; Potency, µM (titrated, usually from 56.7 µM), actives largely listed as cytotoxic; 400,000 tested, 0.49% active; note: nearly all actives have a fitted effect of over 40% in size
HepG2 tox = HepG2 cytotoxicity, counter-screen for TGF-b inhibitors. HepG2 CAGA-GFP viability, ATP luminescence, 18 h. Potency, µM (doses to about 46.1 µM), for inactives: top-dose activity change, negative = cytotoxicity, most hits filed as cytotoxic. 410,000 tested, 0.76% active. AID 588856
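HepG2 CAGA-GFP cells (1000/well, DMEM with 1% FBS) received compound, then TGF-beta at 500 pg/mL final, and were incubated 18 hours at 37 degrees C. Viability was read by CellTiter-Glo luminescence. Media-only wells were set as complete cell-killing and DMSO as no toxicity.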
TGFb inhibitor = TGF-b pathway inhibition | HepG2 CAGA-GFP TGF-b/SMAD3 reporter, GFP fluorescence, 18 h; TGF-beta stimulated, 500 pg/mL final | Potency, µM (top dose mostly 46.1 µM), inactives show at the top dose activity, negative = inhibition, usual class: inhibitors | 410,000 tested, 1.2% active; note: % is set by controls: 0 for no effect and ±100 for the full control effect; nearly all actives have a fitted effect of over 65% in size
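First, reporter cells (HEPG2 CAGA-GFP) rested 2 h at 37 degrees C. Next, compounds were pinned in and TGF-beta added to 500 pg/mL final. After 18 h, GFP was imaged per cell and summed per well.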
The depositor's hits bear a star; i = inactive; ? = inconclusive; · = not tested or not shown; ! = not confirmed by another sample. Compounds with a hit are over-represented: about 3.7% of the library has one in this group of screens. Calls come from the whole dose curve; as a rule, active = well fitted curve in the direction sought with a large enough effect; inconclusive = small, poorly fitted or top-dose-only effect, or another doubt; inactive = no such curve, though single readings can be large; an effect the other way counts as inactive or inconclusive. Potency is the fitted concentration of half-maximal effect.

SMILES | GLP1R inv ag | GLP-1R agonist | ATXN2 expr inh | ATXN viability | HepG2 tox | TGFb inhibitor
CNC(=O)/C(C#N)=C/c1c(N(Cc2ccccc2)Cc2ccccc2)nc2c(C)cccn2c1=O | ? | 6.6% | -6.7% | ? | 6.4% | 12.6µM*
NCCNC(=O)c1ccc(Cl)cn1 | · | 11.9% | 8.6% | ? | · | ·
C=C1C(=O)[C@]23C[C@H]1CCC2[C@]1(C)CCC[C@@](C)(C(=O)O)C1C[C@@H]3O (stereo partly drawn) | 1.78µM* | -12.5% | 3.55µM* | 7.08µM* | -87.3% | 2.51µM*
N=c1c2c(ncn1CCCO)Oc1c(ccc3ccccc13)C2c1ccccc1 (stereo not drawn) | ? | 0.5% | · | 14.1µM* | -117.6% | ?
O=C(CN(C1CCCCC1)S(=O)(=O)c1ccccc1)NCC1CCCO1 (stereo not drawn) | -5.2% | 0.5% | -7.9% | i | -1.3% | 6.1%
N#Cc1ccccc1NC(=O)C1CC(=O)N(c2ccc3c4c(cccc24)CC3)C1 (stereo not drawn) | 11.5% | 9.1% | -18.8% | i | 0.8% | 0.0%
Cc1cccc(CS(=O)(=O)Cc2ccc(C(=O)NC(C)c3ccccc3)o2)c1 (stereo not drawn) | ? | 3.2% | 7.5% | i | 4.8% | 8.9%
CCCc1ccc(OCC(=O)Nc2sc3c(c2C(=O)OCC)CCC(C(C)(C)C)C3)cc1 (stereo not drawn) | 0.2% | · | 4.8% | i | -29.0% | -18.4%
CC(Oc1ccc(Br)cc1)C(=O)Nc1ccc(S(=O)(=O)N(C)C2CCN(C)CC2)cc1 (stereo not drawn) | 2.82µM* | -3.6% | -34.0% | i | -39.7% | ?
CCCN(C(=O)c1cc2c(Cl)nc3ccccc3c2s1)c1cccc(C)c1 | 0.5% | 6.8% | 5.0% | i | -2.0% | 12.9%
COc1ccccc1/C=C/C=C(\C#N)C(=O)NC(C)c1ccccc1 (stereo not drawn) | 11.2µM* | 13.2% | -20.9% | i | -7.0% | -26.8%
O=C(CNc1ccc2ccccc2c1)N/N=C/c1ccc([N+](=O)[O-])o1 | 14.8% | 5.2% | -6.5% | ? | 7.94µM* | 8.91µM*
CCN(CC(O)c1cccc(O)c1)C(=O)C12CC3CC(CC(C3)C1)C2 (stereo not drawn) | ? | 12.6µM* | · | i | -33.9% | -26.8%
O=C(Nc1ccccc1F)c1ccc2c(Cl)c3c(nc2c1)CCC3 | ? | -2.2% | -67.8% | i | 10µM* | ?
COc1ccc(-c2nn3c(-c4cc(C)[nH]n4)nnc3s2)cc1 | · | · | · | · | 3.2% | 10.0%
COc1ccc(Nc2oc(COc3ccc(Cl)cc3)nc2C#N)cc1 | ? | -1.2% | 14.1µM* | ? | -19.9% | -25.9%
COc1cc(/C=C(\C#N)C(=O)NC2CCCCC2C)ccc1OS(=O)(=O)c1ccc(C)cc1 (stereo not drawn) | ? | -14.9% | -11.7% | i | -82.5% | 20µM*
COc1ccccc1OCCSc1nc(-c2ccc(C(C)(C)C)cc2)nc2cc(=O)[nH]n12 | ? | · | ? | ? | -54.6% | ?
Cc1ccccc1Nc1c(-c2cccc(O)c2)nc2ccc(Br)cn12 | ? | · | ? | ? | -64.9% | ?
CN(C)c1ccc(/C=C/c2nc3ccccc3s2)c(Cl)c1 | · | · | · | · | -57.2% | -6.4%
CCOC(=O)c1cc(C#N)c(SC(C(=O)N2CCCCC2)c2ccccc2)nc1C (stereo not drawn) | · | · | · | · | -7.1% | -8.8%
CN(C)CCCn1cnc2c(c1=N)C(c1ccccc1)c1ccc3ccccc3c1O2 (stereo not drawn) | ? | -1.7% | · | ? | -101.9% | ?
O=C(C[n+]1ccccc1Cl)c1ccccc1 | · | · | · | · | -1.4% | -9.3%
Cc1cc(Nc2cccc(Cl)c2)nc2ccc(NC(=O)c3cccnc3)cc12 | ? | -6.1% | ? | i | 12.6µM* | 15.8µM*
COCCNC(=O)/C(C#N)=C/C=C/c1ccccc1[N+](=O)[O-] | ? | 1.1% | ? | ? | -7.0% | 20µM*
SMILES | GLP1R inv ag | GLP-1R agonist | ATXN2 expr inh | ATXN viability | HepG2 tox | TGFb inhibitor
COc1ccc(NC(=O)CC2C(=O)N(Cc3cccs3)C(=S)N2C(C)C)cc1 (stereo not drawn) | ? | 10.0% | 10.3% | i | -11.1% | -26.2%
Cc1ccc(NC(=O)c2c(NC(=O)c3ccco3)sc3c2CCC(C(C)(C)C)C3)c(C)c1 (stereo not drawn) | -3.6% | · | 6.6% | i | -30.5% | -0.4%
OC[C@H]1O[C@@H](O[C@H]2[C@@H](O)[C@@](O)(CO)O[C@@H]2CO)[C@H](O)[C@@H](O)[C@@H]1O | · | · | 1.1% | · | · | ·
CCC1=NN(C(=O)c2ccc([N+](=O)[O-])cc2)C(O)(c2ccccc2)C1 (stereo not drawn) | 0.794µM* | 10.7% | ? | 28.2µM* | 12.6µM* | ?
CCOC(=O)c1c(C)c(-c2ccccc2)n(CC(=O)NCCc2cccc(C)c2)c1C | -7.1% | -1.2% | -2.3% | i | 3.8% | ?
Nc1nc2[nH]cc(CCc3ccc(C(=O)NC(CCC(=O)O)C(=O)O)cc3)c2c(=O)[nH]1 (stereo not drawn) | · | 2.4% | · | · | · | ·
CCCCCCCCN1C(=O)[C@H](CC(=O)NCCc2ccccc2OC)C[C@@]2(C(=O)OCC)CCC=C12 | 12.6µM* | · | · | · | · | ·
CC1(C(=O)NCc2cccc(C(F)(F)F)c2)CCN1C1Cc2ccccc2C1 (stereo not drawn) | 12.6µM* | 27.8% | -5.7% | i | -36.6% | -27.1%
COc1ccc(CCNC(=O)c2ccc(Br)cc2)cc1 | -12.0% | 20.0% | 3.9% | i | -3.3% | 2.1%
CC(C)(C)C(=O)OCc1cc(=O)n2nc(C3CCCCC3)sc2n1 | ? | · | 10.3% | ? | -15.1% | ?
Cc1cccc(C(=O)Nc2ccc(C(=O)Nc3ccc(O)cc3)cc2)c1 | 2.82µM* | -4.5% | ? | i | 0.0% | 5.7%
O=c1[nH]c(=O)n([C@H]2C[C@@H](O)[C@@H](CO)O2)cc1F | · | · | 1.09µM* | · | -36.6% | ?
C=CC[C@H](CC(=O)N(CCO)Cc1ccccc1)C(=O)NC[C@H](OC(=O)[C@@H](CC=C)Cc1ccc(F)cc1)c1ccccc1 | ? | -16.8% | ? | 25.1µM* | -40.3% | ?
Cc1ccc2nc(-c3ccc(F)cc3)c(Cc3cccc(Cl)c3)n2c1 | ? | -5.4% | -9.8% | ? | -41.6% | ?
CNC(=O)c1ccc(N2C(=S)N(c3ccc(C#N)c(C(F)(F)F)c3)C(=O)C2(C)C)cc1F | · | · | -6.9% | · | · | ·
O=C(Nc1nc2ccc(F)cc2s1)C1=COCCO1 | ? | -20.7% | ? | i | -51.7% | 0.0%
Cn1c(=O)c2c(nc(CN3CCc4ccccc4C3)n2CC(=O)c2ccccc2)n(C)c1=O | -2.1% | -3.3% | -4.9% | i | -30.8% | 7.94µM*
CC(C)N1CCN(Cc2ccc(OCc3ccccc3)cc2)CC1CCO (stereo not drawn) | ? | 1.7% | · | i | 2µM* | -24.2%
